# VDR inhibitor = inhibitors of human vitamin D receptor; P11473; VDR-SRC2-3 peptide fluorescence polarization, 2 h; Potency, µM, for the others: max response, negative = inhibition, hits mostly inhibitors; 400,000 compounds, 0.93% hits; AID 504847
#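 Inhibition of the VDR/SRC2-3 peptide interaction is quantified by fluorescence polarization. Compounds (23 nl, pintool) incubate with the reagents for 2 hours at ambient room temperature.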
# TDP1 inh = inhibitors of human tyrosyl-DNA phosphodiesterase TDP1; 350,000 compounds, 0.28% hits; recombinant TDP1, AlphaScreen DNA substrate cleavage; Potency, µM (top dose mostly 130 µM), for the others: at the highest dose activity change, negative = inhibition, hits mostly inhibitors; note: nearly all actives have a fitted effect of over 40% in size
#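 AlphaScreen read-out: signal falls as enzyme removes the 3' tyrosine-FITC from a 5'-biotinylated DNA oligo (15 nM, 5 min, RT). Enzyme was E. coli-made recombinant Tdp1 at 1 nM, exposed to compound for 15 min beforehand; beads 10 ug/ml, 10 min.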
# DT40 TDP1 no CPT = qHTS for Inhibitors of human tyrosyl-DNA phosphodiesterase 1 (TDP1): qHTS in cells in absence of CPT. DT40 Tdp1-/- hTDP1 cells, no CPT, ATP luminescence, 48 h. Potency, µM (highest dose often 46.2 µM), for the others: top-dose activity change, negative = growth inhibition, actives largely listed as inhibitors. 420,000 compounds, 15% hits. AID 686978, 2013; note: nearly all actives have a fitted effect of over 55% in size
#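 Camptothecin absent (DMSO only). Human TDP1-complemented DT40 knockout cells, 400 cells/well, 37 °C for minimum 48 hr; ATP measured via CellTiter-Glo, 30 min dark incubation, luminescence.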
# PLK1 PBD inh = PLK1 (human) polo-box domain binding inhibition; P53350; Plk1 PBD binding of FITC phosphopeptide, fluorescence polarization; 360,000 compounds, 2.8% hits; Potency, µM, inactives show max response, negative = inhibition, hits mostly inhibitors; note: series mostly up to about 57 µM; nearly all actives have a fitted effect of over 65% in size
# Target sequence (P53350 whole entry, looked up, the tested form may be a part): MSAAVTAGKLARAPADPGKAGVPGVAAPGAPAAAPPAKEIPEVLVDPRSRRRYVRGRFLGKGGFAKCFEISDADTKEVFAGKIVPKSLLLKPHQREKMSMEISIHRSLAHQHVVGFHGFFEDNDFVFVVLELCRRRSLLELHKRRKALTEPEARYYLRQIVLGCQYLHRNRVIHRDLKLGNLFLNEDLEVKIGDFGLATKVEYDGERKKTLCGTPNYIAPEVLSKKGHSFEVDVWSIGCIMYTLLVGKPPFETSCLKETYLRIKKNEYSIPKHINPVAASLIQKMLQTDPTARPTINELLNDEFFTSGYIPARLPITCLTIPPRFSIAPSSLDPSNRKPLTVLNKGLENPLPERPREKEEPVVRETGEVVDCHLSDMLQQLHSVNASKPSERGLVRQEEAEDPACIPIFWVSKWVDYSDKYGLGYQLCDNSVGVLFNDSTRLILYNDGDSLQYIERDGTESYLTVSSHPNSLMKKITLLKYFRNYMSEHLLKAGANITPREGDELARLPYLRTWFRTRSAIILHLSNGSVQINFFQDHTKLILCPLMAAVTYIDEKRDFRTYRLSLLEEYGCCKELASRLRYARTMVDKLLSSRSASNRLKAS
# DT40 TDP1 CPT = growth inhibition of DT40 Tdp1-/-;hTDP1 cells with camptothecin (screen for TDP1 inhibitors); chicken DT40 Tdp1-/-;hTDP1 cells + 20 nM CPT, ATP luminescence, 48 h; Potency, µM (highest dose often 46.2 µM), for the others: top-dose activity change, negative = growth inhibition, most hits filed as inhibitors; 420,000 compounds, 12% hits; note: nearly all actives have a fitted effect of over 55% in size
#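 Chicken DT40 Tdp1-/- cells complemented with human TDP1, 400 cells/well, exposed to compounds plus 20 nM camptothecin for at least 48 h at 37 C; viability read as ATP content by CellTiter-Glo luminescence.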
# GCN5L2 inh = blocks human GCN5L2 histone acetyltransferase; Q92830; GCN5L2 HAT assay, ThioGlo1 CoA-SH fluorescence; Potency, µM (top dose mostly 58.9 µM), inactives show at the highest dose activity change, negative = inhibition, hits mostly inhibitors; 390,000 compounds, 0.21% hits
#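 Titration-based screen in which CoA formation is detected via maleimide probe ThioGlo1 (50uM) turning fluorescent on thiol reaction; substrates H3(1-25) 75uM and acetyl-CoA 70uM, GCN5L2 20nM, 20 min incubation at room temperature.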
# Active calls of the source: *; ? = inconclusive; . = not tested or not shown; [ ] = dose if it differs, or a comment. Most compounds without a hit are left out; they make up all but 18% or so of the library. Calls come from the whole dose curve; as a rule, active = well fitted curve in the direction sought with a large enough effect; inconclusive = small, poorly fitted or top-dose-only effect, or another doubt; inactive = no such curve, though single readings can be large; an effect the other way counts as inactive or inconclusive. % is set by controls: 0 for no effect and ±100 for the full control effect; potency is the fitted concentration of half-maximal effect.
SMILES,VDR inhibitor,TDP1 inh,DT40 TDP1 no CPT,PLK1 PBD inh,DT40 TDP1 CPT,GCN5L2 inh
CCOC(=O)c1cc(OC(C)=O)c2ccc(OC)c(OC)c2c1,.,.,23.1µM*,3.6%,?,.
CC(C)(C)c1ccc(C(=O)Nc2cccc([N+](=O)[O-])c2)cc1,2.0%,5.3%,18.4µM*,-1.8%,16.4µM*,-7.8%
O=C1OC(c2ccccc2)c2ccc3ccccc3c21 (stereo unspecified),-16.2%,0.0%,-6.4%,5.6%,?,-6.0%
COC(=O)C1(Cc2ccccc2)NC(c2ccc(F)cc2)C2C(=O)N(C)C(=O)C21 (stereo unspecified),-10.4%,-1.7%,?,-2.4%,-15.1%,-1.6%
CCC(C)Nc1nc2c(c(=O)[nH]c(=O)n2C)n1Cc1ccc(F)cc1 (stereo unspecified),-5.9%,.,?,.,-10.3%,-1.8%
COc1ccc(C(=O)C[n+]2ccc(Cl)c3ccc(Cl)cc32)cc1,.,.,7.94µM*,.,7.94µM*,.
COc1cc(NC(=O)C2CCN(S(=O)(=O)c3c(C)noc3/C=C/c3c(C)cc(C)cc3C)CC2)cc(OC)c1,7.1%,4.1%,-96.3%,.,13µM*,-13.2%
O=C(CSc1nnc(SCc2ccc(Cl)cc2)s1)N/N=C/c1ccc(Cl)cc1Cl,5.2%,0.0%,-40.2%,-10.3%,-14.4%,1.6%
CS(=O)(=O)Nc1cccc(-c2ccc3ncnc(N4CCNCC4)c3c2)c1,-1.2%,.,?,.,14.6µM*,-15.8%
C[C@H]1C[C@@H]2[C@H]3CCC4=CC(=O)C=C[C@@]4(C)[C@@]3(Cl)[C@@H](O)C[C@]2(C)[C@]1(OC(=O)c1ccco1)C(=O)CCl,1.1%,4.8%[56.1 µM],.,.,.,3.1%[21.4 µM]
Cn1c(-c2ccccc2)c(CCO)c2ccccc21,13.8%,4.4%,-25.4%,26.7µM*,-14.7%,-0.5%
O=C(Nc1cc(S(=O)(=O)N2CCOCC2)ccc1N1CCOCC1)c1ccc([N+](=O)[O-])s1,?,3.9%,7.31µM*,-15.1%,11.6µM*,-3.1%
COc1ccc(S(=O)(=O)Nc2ccc(NC(C)=O)cc2)cc1Br,-11.8%,-2.7%,-25.4%,6.6%,-13.1%,0.7%
COc1ccc(S(=O)(=O)Nc2ccc(C)cc2)cc1N(C)S(=O)(=O)c1ccc(Cl)cc1,-3.7%,-1.1%,18.4µM*,-9.1%,23.1µM*,-14.2%
Cc1ccc(NS(=O)(=O)c2ccc3c(c2)NC(=O)CO3)cc1Cl,-8.3%,4.8%,?,-4.6%,18.4µM*,-3.3%
O=C(NC1=NCCS1)c1cccc2ccccc12,-2.0%,2.6%,13.0%,-7.9%,4.2%,-3.1%
CCOC(=O)[C@]12CCCC=C1N(Cc1ccco1)C(=O)[C@H](CC(=O)NCc1cccc3ccccc13)C2,.,.,?,-12.1%,?,.
COc1ccc(-n2cc(CNCCCN3CCCC3=O)c(-c3ccccc3Cl)n2)cc1,18.5%,.,16.4µM*,-17.4%,16.4µM*,1.8%
CCN(CC(=O)Nc1ccccc1C(F)(F)F)C(=O)c1ccc2c(c1)NC(=O)C(C)S2 (stereo unspecified),.,.,?,-24.4%,?,.
COc1ccc(Cc2[nH]n3c(=O)cc(C(C)C)nc3c2-c2ccccc2)cc1,-7.3%,2.4%,7.31µM*,-11.5%,18.4µM*,-2.7%
CCN(C(=O)COC(=O)/C=C/c1ccc(OC)c(OC)c1)c1c(N)n(Cc2ccccc2)c(=O)[nH]c1=O,15.3%,.,6.6%,0.8%,-13.5%,.
CC(=O)N(Cc1ccc(F)cc1)C1=C(NCCc2ccccc2)C(=O)c2ccccc2C1=O,14.9%,14.1%,1.84µM*,0.9%,1.84µM*,-27.5%
O=C(O)c1cc(N/N=C/c2ccc(-c3ccccc3)cc2)ccc1Cl,?,.,?,9.47µM*,?,22.4%
COCc1c(C(=O)NCC2CCCN(C)C2)cnn1-c1ncc2c(n1)-c1ccccc1CCC2 (stereo unspecified),.,.,-9.5%,.,11.0%[9.04 µM],.

# Assay outcomes as filed in PubChem BioAssay.
